# Assay results taken from PubChem BioAssay AID485344 (National Center for Advancing Translational Sciences (NCATS), 2010).
# The whole screen tested about 340,000 compounds, of which about 6,900 (2%) were called active. The full list was thinned out, with actives kept by preference. A number with no mark means an inactive call. Cut-off read from the data, not from the text of the source: active = inhibition above about 30%; inactive = below that, where a call was filed.
# Molecular target: D(2) dopamine receptor (Homo sapiens) (UniProt P14416)
# Sequence (P14416 whole entry, looked up): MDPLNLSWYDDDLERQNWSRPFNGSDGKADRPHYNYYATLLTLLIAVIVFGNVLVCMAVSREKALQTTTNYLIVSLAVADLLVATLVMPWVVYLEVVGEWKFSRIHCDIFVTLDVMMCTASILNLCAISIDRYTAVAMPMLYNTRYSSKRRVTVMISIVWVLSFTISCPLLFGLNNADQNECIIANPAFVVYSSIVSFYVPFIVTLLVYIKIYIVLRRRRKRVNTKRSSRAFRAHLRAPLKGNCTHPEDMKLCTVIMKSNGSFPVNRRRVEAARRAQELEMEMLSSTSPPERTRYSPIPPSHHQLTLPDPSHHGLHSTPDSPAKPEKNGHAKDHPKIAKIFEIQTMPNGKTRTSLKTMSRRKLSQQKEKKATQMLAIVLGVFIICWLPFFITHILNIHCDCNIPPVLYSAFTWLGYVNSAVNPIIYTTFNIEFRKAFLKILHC
# Test: HTS Assay for Allosteric Antagonists of the Human D2 Dopamine Receptor: Primary Screen for Antagonists; note: 0% is about no effect
# Settings: HEK293 TREx D2 cells, calcium flux, dopamine EC80; at 10 µM; active compounds read high
# In short: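 Overnight-induced (tetracycline, 30 C) HEK293 T-REx cells carrying force-coupled D2 receive a no-wash calcium dye, then compound, then EC80 dopamine at 180 s; signals are read kinetically throughout.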
row,SMILES,inhibition
1,CCCN(CC(=O)Nc1ccccc1C)C(=O)c1ccc2[nH]c3c(c2c1)CC(C)CC3 (configuration not stated),-19.6%
2,CCOC(=O)c1ccccc1NC(=O)COC(=O)C(Cc1c[nH]c2ccccc12)NC(C)=O (configuration not stated),-6.93%
3,CCCC(=O)Nc1ncnc2c1ncn2[C@@H]1O[C@@H]2OP(=O)(O)OC[C@H]2[C@H]1OC(=O)CCC,-4.97%
4,COc1cc(C(CCN2CCN(c3ccccc3)CC2)c2c(OC)cc(OC)c3ccc(=O)oc23)cc(OC)c1OC (configuration not stated),23%
5,O=C(Nc1ccccc1)C1CC(=O)n2c(nc3ccccc32)N1 (configuration not stated),33.6% (active)
6,C#CCOCCOCCOCCNc1nc(N2CCN(C(=O)CCCCCCCCCCNC(=O)[C@H]([C@@H](C)CC)n3cc(CCCCN=C(N)N)nn3)CC2)nc(N2CCN(C(=O)CCCCCCCCCCNC(=O)[C@H](CO)n3cc(CCCSC)nn3)CC2)n1,1.17%
7,Cc1cc(C)n2nc(C(=O)OCC(=O)N(CCC#N)c3ccc(F)cc3)nc2n1,-5.33%
8,CCOC(=O)c1cn(CC(=O)Nc2ccc(C(C)C)cc2)nn1,-8.92%
9,Cc1ccsc1C(=O)NC1CCCCC1C (configuration not stated),-11.1%
10,Cc1ccc(-n2nc(C)c(/C=N/NC(=O)c3cccs3)c2Cl)cc1,32.5% (active)
11,O=C(CCNS(=O)(=O)c1ccccc1)NCCCc1ccccc1,21%
12,COc1ccc(NC(=O)CSc2nnc(C3CC3)n2C)cc1S(=O)(=O)N1CCCCC1,-7.07%
13,O=C(NCCC1CCCCN1S(=O)(=O)c1cccs1)C(=O)Nc1ccc(F)cc1F (configuration not stated),7.7%
14,Cc1ccc(C)c(CN2CCC(CNC(=O)Nc3ccc(C)c(F)c3)CC2)c1,-38%
15,Cn1c(SCC(=O)Nc2ccc(N3CCOCC3)cc2)nnc1C(F)(F)F,6.16%
16,O=C(COC(=O)Cn1[nH]c(=O)c2ccccc2c1=O)Nc1ncc(Cl)cc1Cl,-24.9%
17,C/C(=N/Nc1nc(-c2ccccc2)c(CC(=O)O)s1)c1ccccc1,-8.33%
18,CCS(=O)(=O)N1CCC(N2CCN(c3ccccc3)CC2)CC1,73.1% (active)
19,CC(C)(C)C(=O)COC(=O)c1cc(S(=O)(=O)N2CCCCC2)ccc1N1CCOCC1,1.2%

row,SMILES,inhibition
1,CN(C(=O)CSc1nnc(-c2ccc3c(c2)OCO3)o1)C1CCS(=O)(=O)C1 (configuration not stated),8.68%
2,O=C(c1cccs1)N1CCN(Cc2ccc3c(c2)OCO3)CC1,86.6% (active)
3,N#Cc1ccc(C(c2ccc(C#N)cc2)n2cncn2)cc1,48.6% (active)
4,CCCCC(CCC(=O)Nc1ccc(C(=O)OCC)cc1)C(=O)O (configuration not stated),4.1%
5,c1ccc(COc2nsnc2N2CCOCC2)cc1,-11.6%
6,COc1cc(C(=O)N(C)Cc2cccc(OC)c2OC)ccc1OCC(=O)Nc1cccc(C(F)(F)F)c1,-10.9%
7,C#CCOCCOCCOCCNc1nc(N2CCN(C(=O)CCCCCCCCCCNC(=O)[C@H](CCCCN)n3cc(C)nn3)CC2)nc(N2CCN(C(=O)CCCCCCCCCCNC(=O)[C@H](CO)n3cc(CCCSC)nn3)CC2)n1,-18.3%
8,COc1cccc(NC(=O)CN(C)CC(=O)c2c(N)n(Cc3ccccc3)c(=O)n(C)c2=O)c1,-15.4%
9,O=S(=O)(O)Oc1c[nH]c2ccccc12,19.7%
10,COc1ccc(CC(=O)OC(C)C(=O)Nc2ccc(S(N)(=O)=O)cc2)cc1 (configuration not stated),-2.4%
11,CSCCC(NC(=O)COc1ccccc1)C(=O)N(C)CC(=O)Nc1ccc(C)cc1 (configuration not stated),-24.9%
12,O=C(C1Cc2ccccc2CN1C(=O)c1ccco1)N1CCN(c2ccccc2)CC1 (configuration not stated),-4.55%
13,Cc1ccc(NC(=S)N(CCCN2CCC(C)CC2)Cc2ccco2)cc1,34.7% (active)
14,COc1ccc(N2CCN(C(=O)COC(=O)c3cccc(S(=O)(=O)Nc4ccccc4OC)c3)CC2)cc1,3.16%
15,COc1cc(OC)c2ccc(=O)oc2c1C(CCN1CCN(c2ccccc2)CC1)c1ccc2c(c1)OCO2 (configuration not stated),94% (active)
16,Cc1cccc(N2CCN(Cc3c(C)n(C)n(-c4ccccc4)c3=O)CC2)c1C,41.2% (active)
17,Cc1nnc(SCC(N)=O)n1CC1CCCO1 (configuration not stated),32.8% (active)
18,O=C(NNC(=S)NCc1ccco1)C(c1ccccc1)c1ccccc1,-2.47%
19,Cc1n[nH]c(=O)c2c(NC(=O)CSc3ccccc3F)oc(C)c12,0.909%

row,SMILES,inhibition
1,CC1Cc2ccccc2N1S(=O)(=O)c1cccc(C(=O)NCC(c2ccco2)N2CCCC2)c1 (configuration not stated),-15%
2,O=C(Cn1c(=O)sc2ccccc21)Nc1ccc2c(c1)OCCO2,-10.2%
3,O=[N+]([O-])c1ccc(O)c(/C=N/Nc2ccccc2[N+](=O)[O-])c1,20.9%
4,O=C(CSc1nnc(N2CCOCC2)n1-c1cccc(F)c1)N1CCN(c2ccccn2)CC1,4.3%
5,O=C(NC(=O)c1ccccc1)NC(=O)c1ccccc1,27%
6,Cc1ccc(S(=O)(=O)Nc2nc(CN3CCOCC3)nc3sc(C)c(C)c23)cc1,-2.97%
7,Cc1cc(C(=O)CCC(=O)NNC(=O)c2ccccc2O)c(C)s1,19.4%
8,Cc1ccc(C)c(NC(=O)C(c2ccccc2)N2CCN(CC(=O)NC3CC3)CC2)c1 (configuration not stated),5.16%
9,CCN(CC(=O)Nc1cccc(S(=O)(=O)N2CCCCC2)c1)Cc1ccccc1,0.844%
10,Cn1c(CC(=O)NNC(=O)c2ccccc2F)nc2ccccc21,-9.97%
11,O=C(NC1CCN(Cc2ccccc2)CC1)c1ccccc1F,21.8%
12,COc1ccc(Cc2nnc(SCC(=O)N(c3ccccc3)C(C)C)n(N)c2=O)cc1,-8.57%
13,CC(=O)C[C@@H](O)CC(=O)[C@H]1OC(=O)CCCCCCc2ccccc21,3.89%
14,Cc1cc(C)cc(NC(=O)C(c2ccccc2)N2CCN(CC(=O)N3CCCC3)CC2)c1 (configuration not stated),3.24%
15,CCOC(=O)c1c(C)[nH]c(C)c1C(=O)CSc1nc(N)cc(N)n1,49.1% (active)
16,CC(=O)N/C(=C/c1ccc(Cl)cc1)C(=O)NCCc1c[nH]c2ccccc12,31% (active)
17,Cc1ccc(S(=O)(=O)N2CCN(c3ccccc3)CC2)cc1C,26.6%
18,CC(OC(=O)Cc1ccc(F)cc1)C(=O)N1CCc2ccccc21 (configuration not stated),-8.93%
19,CC(C(=O)NC1CCCC1)N1CCN(S(=O)(=O)c2ccccc2Cl)CC1 (configuration not stated),10.1%
